The supplement of paper PMC10849652
Targets with a hit are over-represented here; the source holds about 7,900 in all. About 0.6% of all pairs of compound and target were hits.

These targets were tested with Cn1cc(-c2ccc3nnc(C(F)(F)c4ccc5ncccc5c4)n3n2)cn1 (assay: log2 fold change, soluble protein after heating vs DMSO (PISA); higher = thermal stabilisation; K562 cells, 10 uM, 30 min; active = over 0.2 and 3.5 SD of the protein, either way, in both replicates (recomputed)).
Procedure, shortened: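 Values are thermal stability changes relative to control samples and are taken from duplicates. They are stated as log2 fold changes. Before quantification by TMTpro 16plex LC-MS/MS with equalised channel sums, K562 cells at 2×10^6 cells/mL were treated with 10 μM compound for 30 min, heated in aliquots for 3 min across 48°C-58°C, pooled, extracted in PBS with 0.5% NP-40 at 4°C, and centrifuged at 21,000xg for 90 min to give the soluble supernatant.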

Chain of UniProt O95155 (O95155 whole entry, looked up): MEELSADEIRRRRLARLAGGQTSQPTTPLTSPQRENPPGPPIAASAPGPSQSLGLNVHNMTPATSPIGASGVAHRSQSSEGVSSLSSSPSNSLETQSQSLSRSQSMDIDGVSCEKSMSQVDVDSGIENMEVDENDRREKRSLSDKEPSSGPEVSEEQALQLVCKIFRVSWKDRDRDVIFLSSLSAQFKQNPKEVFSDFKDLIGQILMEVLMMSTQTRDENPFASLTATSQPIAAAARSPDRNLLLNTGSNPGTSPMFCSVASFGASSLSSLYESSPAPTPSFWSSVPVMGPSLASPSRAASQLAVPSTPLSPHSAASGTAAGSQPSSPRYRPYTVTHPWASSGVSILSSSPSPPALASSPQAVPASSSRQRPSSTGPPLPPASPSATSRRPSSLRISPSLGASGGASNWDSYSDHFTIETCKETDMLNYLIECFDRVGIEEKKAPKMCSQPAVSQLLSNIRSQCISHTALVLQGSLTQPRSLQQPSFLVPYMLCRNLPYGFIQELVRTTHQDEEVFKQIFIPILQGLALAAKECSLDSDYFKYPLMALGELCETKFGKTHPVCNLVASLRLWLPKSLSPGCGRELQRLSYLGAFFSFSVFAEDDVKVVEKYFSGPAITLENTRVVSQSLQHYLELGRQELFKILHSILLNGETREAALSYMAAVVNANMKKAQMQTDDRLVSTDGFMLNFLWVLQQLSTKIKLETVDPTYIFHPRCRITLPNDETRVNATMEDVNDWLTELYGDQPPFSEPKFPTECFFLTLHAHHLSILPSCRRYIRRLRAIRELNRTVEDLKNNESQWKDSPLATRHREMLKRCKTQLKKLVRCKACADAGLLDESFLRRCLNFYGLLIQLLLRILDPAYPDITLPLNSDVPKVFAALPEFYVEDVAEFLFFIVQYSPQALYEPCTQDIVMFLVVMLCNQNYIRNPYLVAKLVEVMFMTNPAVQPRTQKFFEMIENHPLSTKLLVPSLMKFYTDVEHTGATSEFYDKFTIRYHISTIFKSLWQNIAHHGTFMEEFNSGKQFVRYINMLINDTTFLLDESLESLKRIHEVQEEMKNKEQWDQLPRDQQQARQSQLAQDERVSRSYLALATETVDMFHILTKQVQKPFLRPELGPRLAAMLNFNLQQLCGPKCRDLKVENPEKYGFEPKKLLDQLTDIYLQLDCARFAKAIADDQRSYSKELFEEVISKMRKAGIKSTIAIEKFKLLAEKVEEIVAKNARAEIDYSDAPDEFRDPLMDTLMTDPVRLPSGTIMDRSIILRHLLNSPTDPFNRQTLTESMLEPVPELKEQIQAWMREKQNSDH
Chain of UniProt Q96DX7 (Q96DX7 whole entry, looked up): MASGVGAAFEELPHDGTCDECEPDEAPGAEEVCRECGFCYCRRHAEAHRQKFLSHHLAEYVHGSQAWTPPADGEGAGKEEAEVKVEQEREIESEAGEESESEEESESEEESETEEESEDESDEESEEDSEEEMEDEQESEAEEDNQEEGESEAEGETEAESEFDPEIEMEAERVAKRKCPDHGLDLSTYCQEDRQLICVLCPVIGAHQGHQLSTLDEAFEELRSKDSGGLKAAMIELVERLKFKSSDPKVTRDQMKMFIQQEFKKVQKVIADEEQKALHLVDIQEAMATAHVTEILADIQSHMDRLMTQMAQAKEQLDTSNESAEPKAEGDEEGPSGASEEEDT
Chain of UniProt Q9Y5Z9 (Q9Y5Z9 whole entry, looked up): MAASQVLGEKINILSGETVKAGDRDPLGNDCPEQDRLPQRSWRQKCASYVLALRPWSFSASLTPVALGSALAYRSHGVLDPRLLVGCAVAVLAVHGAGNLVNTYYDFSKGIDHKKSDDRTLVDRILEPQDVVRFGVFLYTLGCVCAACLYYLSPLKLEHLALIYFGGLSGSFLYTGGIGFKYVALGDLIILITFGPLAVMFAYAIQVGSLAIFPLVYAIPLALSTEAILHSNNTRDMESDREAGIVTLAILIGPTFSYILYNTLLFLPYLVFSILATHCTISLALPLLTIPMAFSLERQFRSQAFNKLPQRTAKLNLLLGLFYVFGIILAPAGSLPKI
Chain of UniProt Q9UK41 (Q9UK41 whole entry, looked up): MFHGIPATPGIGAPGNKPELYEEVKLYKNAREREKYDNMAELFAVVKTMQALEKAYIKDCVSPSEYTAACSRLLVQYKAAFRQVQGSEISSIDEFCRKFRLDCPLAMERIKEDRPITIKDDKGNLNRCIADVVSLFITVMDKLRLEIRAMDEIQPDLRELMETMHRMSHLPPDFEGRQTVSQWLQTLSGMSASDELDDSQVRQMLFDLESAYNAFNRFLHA
Chain of UniProt O95857 (O95857 whole entry, looked up): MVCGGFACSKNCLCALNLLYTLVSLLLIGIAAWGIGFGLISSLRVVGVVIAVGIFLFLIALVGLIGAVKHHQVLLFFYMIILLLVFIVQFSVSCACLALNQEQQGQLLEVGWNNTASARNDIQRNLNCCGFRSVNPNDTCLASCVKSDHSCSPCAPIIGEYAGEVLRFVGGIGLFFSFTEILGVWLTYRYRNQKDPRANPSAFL
Chain of UniProt Q641Q2 (Q641Q2 whole entry, looked up): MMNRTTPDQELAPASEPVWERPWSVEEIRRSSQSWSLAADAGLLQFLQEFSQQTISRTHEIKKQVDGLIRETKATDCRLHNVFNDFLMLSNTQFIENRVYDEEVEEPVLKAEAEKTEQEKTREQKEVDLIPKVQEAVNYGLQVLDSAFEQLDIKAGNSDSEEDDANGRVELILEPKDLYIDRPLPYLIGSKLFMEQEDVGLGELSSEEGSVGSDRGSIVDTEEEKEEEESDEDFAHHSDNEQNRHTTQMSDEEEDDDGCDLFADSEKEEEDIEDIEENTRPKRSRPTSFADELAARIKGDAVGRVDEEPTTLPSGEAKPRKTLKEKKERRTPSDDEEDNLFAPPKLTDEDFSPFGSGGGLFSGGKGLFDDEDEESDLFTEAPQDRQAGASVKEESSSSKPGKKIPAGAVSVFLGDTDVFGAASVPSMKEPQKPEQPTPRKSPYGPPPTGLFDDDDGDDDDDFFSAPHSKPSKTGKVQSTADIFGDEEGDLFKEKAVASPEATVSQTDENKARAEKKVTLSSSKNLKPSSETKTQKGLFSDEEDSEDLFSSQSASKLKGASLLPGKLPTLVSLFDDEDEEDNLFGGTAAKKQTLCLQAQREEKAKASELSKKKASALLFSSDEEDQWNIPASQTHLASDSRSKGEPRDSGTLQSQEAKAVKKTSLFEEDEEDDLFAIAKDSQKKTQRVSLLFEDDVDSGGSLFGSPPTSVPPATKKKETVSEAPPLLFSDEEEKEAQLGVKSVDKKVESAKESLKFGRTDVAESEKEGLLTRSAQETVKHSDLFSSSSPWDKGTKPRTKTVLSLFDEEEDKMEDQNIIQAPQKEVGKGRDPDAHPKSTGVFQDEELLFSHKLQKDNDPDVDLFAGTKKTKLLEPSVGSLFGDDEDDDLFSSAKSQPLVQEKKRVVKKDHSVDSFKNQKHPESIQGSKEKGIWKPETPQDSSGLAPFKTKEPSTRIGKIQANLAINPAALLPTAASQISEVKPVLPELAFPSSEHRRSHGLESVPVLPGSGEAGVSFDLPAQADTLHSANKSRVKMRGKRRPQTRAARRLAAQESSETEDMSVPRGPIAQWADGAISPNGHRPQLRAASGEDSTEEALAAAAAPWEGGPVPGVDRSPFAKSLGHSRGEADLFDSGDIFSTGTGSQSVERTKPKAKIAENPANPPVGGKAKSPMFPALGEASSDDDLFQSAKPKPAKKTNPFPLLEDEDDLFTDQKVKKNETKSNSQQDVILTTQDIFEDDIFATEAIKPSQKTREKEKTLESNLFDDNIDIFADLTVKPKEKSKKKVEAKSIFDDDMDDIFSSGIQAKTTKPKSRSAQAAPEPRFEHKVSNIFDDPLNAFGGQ
Chain of UniProt P51668 (P51668 whole entry, looked up): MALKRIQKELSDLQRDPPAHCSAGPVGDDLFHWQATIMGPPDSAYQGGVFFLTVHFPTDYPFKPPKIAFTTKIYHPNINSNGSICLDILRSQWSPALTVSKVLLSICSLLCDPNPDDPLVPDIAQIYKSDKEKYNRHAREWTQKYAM
Chain of UniProt Q9HCN3 (Q9HCN3 whole entry, looked up): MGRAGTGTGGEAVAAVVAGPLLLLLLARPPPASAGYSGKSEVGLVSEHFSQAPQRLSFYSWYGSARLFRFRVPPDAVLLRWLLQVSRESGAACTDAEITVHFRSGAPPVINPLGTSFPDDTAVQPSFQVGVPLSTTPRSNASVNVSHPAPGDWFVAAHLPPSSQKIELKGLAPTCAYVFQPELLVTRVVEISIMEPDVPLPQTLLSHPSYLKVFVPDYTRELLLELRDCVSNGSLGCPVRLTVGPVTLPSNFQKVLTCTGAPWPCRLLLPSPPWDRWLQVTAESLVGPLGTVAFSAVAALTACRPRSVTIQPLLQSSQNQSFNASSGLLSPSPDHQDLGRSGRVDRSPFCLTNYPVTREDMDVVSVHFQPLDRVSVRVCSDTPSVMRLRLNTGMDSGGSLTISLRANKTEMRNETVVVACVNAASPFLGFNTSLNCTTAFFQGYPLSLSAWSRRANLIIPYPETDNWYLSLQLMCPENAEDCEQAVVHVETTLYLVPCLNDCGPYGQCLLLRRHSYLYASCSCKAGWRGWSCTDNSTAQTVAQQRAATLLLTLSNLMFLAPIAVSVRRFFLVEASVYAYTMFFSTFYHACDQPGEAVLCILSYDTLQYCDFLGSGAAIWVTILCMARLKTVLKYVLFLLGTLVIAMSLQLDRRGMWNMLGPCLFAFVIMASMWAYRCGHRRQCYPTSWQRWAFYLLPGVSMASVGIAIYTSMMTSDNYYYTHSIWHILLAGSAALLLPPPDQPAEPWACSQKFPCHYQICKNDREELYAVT
Chain of UniProt Q96HV5 (Q96HV5 whole entry, looked up): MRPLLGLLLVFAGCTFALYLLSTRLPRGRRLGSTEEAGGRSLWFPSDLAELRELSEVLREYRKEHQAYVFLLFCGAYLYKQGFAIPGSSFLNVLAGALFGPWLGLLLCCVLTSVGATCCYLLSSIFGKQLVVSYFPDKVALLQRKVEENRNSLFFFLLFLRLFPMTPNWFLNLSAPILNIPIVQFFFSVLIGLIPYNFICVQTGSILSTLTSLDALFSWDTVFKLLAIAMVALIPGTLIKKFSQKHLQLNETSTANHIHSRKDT

log2 fold change, inactive:
TRIM44 (UniProt Q96DX7) 0.051
TRIM23 (UniProt P36406) 0.002
VPS28 (UniProt Q9UK41) 0.006
UBE2D1 (UniProt P51668) -0.075
TMEM268 isoform 3 (UniProt Q5VZI3) 0.014
WASHC2A (UniProt Q641Q2) 0.035
TMEM179B (UniProt Q7Z7N9) 0.019
UBE4B isoform 4 (UniProt O95155) -0.011
TRAPPC6B (UniProt Q86SZ2) 0.04
TMEM9B (UniProt Q9NQ34) 0.164
TSPAN13 (UniProt O95857) 0.095
TMEM8A (UniProt Q9HCN3) 0
WEE1 (UniProt P30291) -0.037
UNC119B (UniProt A6NIH7) -0.089
TRIM4 (UniProt Q9C037) -0.138
UBIAD1 (UniProt Q9Y5Z9) 0.006
USP48 isoform 8 (UniProt Q86UV5) 0.097
TUT4 (UniProt Q5TAX3) -0.066
TMEM41A (UniProt Q96HV5) 0.082
TMEM184C (UniProt Q9NVA4) -0.092
TXNL4B (UniProt Q9NX01) 0.028
UBE2S (UniProt Q16763) -0.037
VKORC1 (UniProt Q9BQB6) 0.081
